Compound activity (PubChem BioAssay)
Sampled rows, rich in hits. Any-hit rate of the full collection: about 14%.
USP8 block – human USP8 deubiquitinase inhibition; purified USP8, Ub-rhodamine cleavage fluorescence, 30 min; inhibition, % at 20 µM; actives 4.2% (n = 47,000); AID 1645853
Target sequence (P40818 whole entry, looked up): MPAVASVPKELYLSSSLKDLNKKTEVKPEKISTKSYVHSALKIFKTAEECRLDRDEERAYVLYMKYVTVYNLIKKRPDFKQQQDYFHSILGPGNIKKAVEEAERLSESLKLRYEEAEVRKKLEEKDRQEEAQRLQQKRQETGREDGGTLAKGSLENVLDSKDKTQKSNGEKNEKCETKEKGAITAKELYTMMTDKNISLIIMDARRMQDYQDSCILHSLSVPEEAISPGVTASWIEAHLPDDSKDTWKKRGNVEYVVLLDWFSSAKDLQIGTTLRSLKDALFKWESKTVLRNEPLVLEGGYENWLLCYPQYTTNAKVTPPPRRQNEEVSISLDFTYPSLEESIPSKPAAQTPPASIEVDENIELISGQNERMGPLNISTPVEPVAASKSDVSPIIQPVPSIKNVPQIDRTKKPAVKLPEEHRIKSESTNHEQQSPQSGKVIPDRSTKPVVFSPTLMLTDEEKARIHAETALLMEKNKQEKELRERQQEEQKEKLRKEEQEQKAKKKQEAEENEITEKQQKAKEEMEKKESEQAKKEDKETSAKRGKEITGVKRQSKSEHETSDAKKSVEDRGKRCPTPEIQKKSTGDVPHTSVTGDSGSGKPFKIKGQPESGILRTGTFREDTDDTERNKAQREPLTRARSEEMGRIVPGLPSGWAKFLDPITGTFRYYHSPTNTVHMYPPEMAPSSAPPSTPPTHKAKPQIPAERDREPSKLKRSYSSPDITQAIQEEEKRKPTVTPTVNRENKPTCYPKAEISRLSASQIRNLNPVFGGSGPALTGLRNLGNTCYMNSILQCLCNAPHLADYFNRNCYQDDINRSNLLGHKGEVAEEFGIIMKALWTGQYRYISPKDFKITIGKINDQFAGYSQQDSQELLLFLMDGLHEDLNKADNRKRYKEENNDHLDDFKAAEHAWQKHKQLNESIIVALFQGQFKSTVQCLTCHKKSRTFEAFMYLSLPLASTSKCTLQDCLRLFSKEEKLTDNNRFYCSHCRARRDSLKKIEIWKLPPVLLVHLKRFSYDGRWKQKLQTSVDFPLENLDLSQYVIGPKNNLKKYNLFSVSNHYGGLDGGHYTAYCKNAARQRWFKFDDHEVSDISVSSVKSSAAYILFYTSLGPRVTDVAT
USP30 block – human USP30 deubiquitinase inhibition; Q70CQ3; purified USP30, Ub-rhodamine cleavage fluorescence; inhibition, % at 25 µM; actives 5.3% (n = 47,000); AID 1645860
USP17 block – human USP17-like deubiquitinase inhibition | AID 1645855 | purified USP17, Ub-rhodamine cleavage fluorescence, 3 h | A8MUK1 | actives 6.5% (n = 47,000) | inhibition, % at 50 µM
USP28 block – blocks human USP28 ubiquitin-rhodamine cleavage; inhibition, % at 25 µM; purified USP28, Ub-rhodamine cleavage fluorescence, 30 min; actives 3% (n = 47,000)
Starred values were filed as active, the others as inactive; i = inactive; . = not tested or not shown. Cut-off read from the data, not from the text of the source: active = inhibition above about 30%; inactive = the rest.

SMILES	USP8 block	USP30 block	USP17 block	USP28 block
c1ccc(-n2c(SCCc3ccncc3)nnc2N2CCOCC2)cc1	16	42*	19	11
CCCc1cc(C2CCCN2S(=O)(=O)c2ccc3c(c2)OCCN3C(C)=O)no1 (stereo not given)	-10	0	-6	49*
CCN(C(=O)Cc1ccccc1OC)c1nc2c(s1)CCc1occc1-2	-93	11	37*	18
C=C(C)Cn1c(N2CCC(Cc3ccccc3)CC2)nc2c1c(=O)[nH]c(=O)n2C	-4	37*	30	9
NC(=O)c1ccc(NC(=O)COC(=O)c2sc3cc(Cl)ccc3c2Cl)cc1	0	-32	3	-3
CN1CCCc2cc(C(CNC(=O)c3cccc(Cl)c3)N3CCCC3)ccc21 (stereo not given)	-104	i	-147	-182
CCOC(=O)N1CCN(S(=O)(=O)c2ccc(C(=O)Nc3ccc(Br)cc3)cc2)CC1	5	28	88*	8
O=C(CC1C(=O)Nc2nc(-c3ccccc3)nn21)Nc1cccc2ccccc12 (stereo not given)	41*	-4	84*	0
COC(=O)Cn1cnc2c([nH]c3ccc(OC)cc32)c1=O	9	29	8	12
COc1ccc(CCNC(=O)C2CCCN(S(=O)(=O)N3CCC4(CC3)OCCO4)C2)c(OC)c1 (stereo not given)	-4	0	-5	-14
Cc1cccc(CNS(=O)(=O)c2ccc3c(c2)C(=O)N(C)c2ncccc2O3)c1	19	20	16	12
Cc1nn(-c2ccccc2)c(C)c1C(=O)OCC(=O)Nc1cccc(C#N)c1	19	5	8	66*
CN1CC(=O)N(CC(=O)N2CCN(c3ccc(F)cc3)CC2)c2ccccc2C1=O	-4	-5	1	-3
c1ccc(N2CCN(c3nc(NCC4CCCO4)c4ccccc4n3)CC2)cc1 (stereo not given)	17	7	12	11
O=S(=O)(NCc1ccc2[nH]c3c(c2c1)CCCC3)c1ccccc1	34*	-404	-21	-101
CCC(Oc1ccccc1OC)C(=O)Nc1cc(Cl)ccc1Cl (stereo not given)	5	-9	0	-1
O=C(NNS(=O)(=O)c1ccc(F)cc1)C1CCN(S(=O)(=O)c2ccccc2)CC1	7	17	7	31*
O=C(Cn1cc(S(=O)(=O)Cc2ccc(Cl)cc2)c2ccccc21)N1CCCCC1	3	75*	3	1
CN1C(=O)c2cc(NC(=O)c3ccco3)ccc2N2CCN=C12	-45	2	1	-5
COc1cccc(C(CC(=O)Nc2ccc3c(c2)OCO3)n2cccc2)c1 (stereo not given)	16	-6	8	-9
CCOC(=O)c1cc(NC(=O)COc2ccccc2)ccc1N1CCOCC1	1	17	-3	-1
CCOc1ccccc1NC1c2ccccc2C(=O)N1c1cccnc1 (stereo not given)	71*	-8	43*	1
COc1cccc(NC(=O)c2cnc3c(c2)c(=O)n(C)c(=O)n3C)c1	18	71*	22	41*
COc1ccc(NC(=O)CSc2ccc(-c3ccccc3C)nn2)cc1OC	-38	5	-6	14
O=C(CC1C(=O)Nc2nc(-c3ccccc3)nn21)Nc1ccccc1 (stereo not given)	1	-8	2	-9
SMILES	USP8 block	USP30 block	USP17 block	USP28 block
O=C(NCc1ccco1)c1ccc2ccnc(N3CCN(c4ccc(Cl)cc4)CC3)c2c1	0	-27	12	11
CCCCc1nc2sc3c(SCC(=O)Nc4cccc(C)c4)ncnc3c2c2c1CCC2	-1	-12	64*	4
COc1ccc(C(=O)COC(=O)c2ccccc2NS(=O)(=O)c2ccc(O)c([N+](=O)[O-])c2)cc1	62*	47*	74*	60*
O=S1(=O)c2ccccc2NCC2CCCN21 (stereo not given)	3	-1	-12	-5
COc1ccc2[nH]c3c(c2c1)CCN1C(=O)CN(CCc2ccc(OC)c(OC)c2)C(=O)[C@]31C	0	-26	-14	-16
Cc1ccccc1NC(=O)Cn1c(=O)n(-c2ccc(CC(=O)NCCc3ccccc3)cc2)c(=O)c2sccc21	84*	-1	24	5
CCOc1ccc(NC(=O)Cn2c(=O)n(CCC(=O)NCc3ccco3)c(=O)c3ccccc32)cc1	45*	3	71*	8
O=C(CCc1ccccc1)Nc1cc(F)c2nc(N3CCCCC3)ccc2c1	70*	-14	28	10
CC1CCN(c2ncc(CN3CCN(c4ccccc4)CC3)s2)CC1	-11	-22	-8	-12
COc1ccccc1NC(=O)C1CCCN(S(=O)(=O)N2CCC(C)CC2)C1 (stereo not given)	6	0	3	-2
Cn1ccc2c(cc(C(=O)NC3CCN(Cc4ccccc4)CC3)n2C)c1=O	-7	-35	-31	32*
Cc1cc2nc(C(C)NC(=O)c3cc(C4CC4)nn3C)cc(=O)n2[nH]1 (stereo not given)	0	36*	7	10
Fc1ccc(-c2noc(-c3nnc(NCc4cccnc4)c4ccccc34)n2)cc1	0	-3	75*	-8
COc1ccc(OC)c2sc(N(Cc3ccncc3)C(=O)c3ccco3)nc12	16	43*	24	18
O=C(COc1ccccc1-c1nnc(-c2ccccc2)o1)NCCc1ccco1	86*	-38	35*	4
O=C(/C=C/c1ccccc1)N1CCN(C2=NS(=O)(=O)c3ccccc32)CC1	1	80*	0	0
CC(=O)[C@H]1c2c(c(O)c3c(O)cccc3c2-c2c3c(c(O)c4c(O)cccc24)C(=O)C[C@](C)(O)[C@H]3C(C)=O)C(=O)C[C@]1(C)O	64*	-20	78*	30
COCCCN1CCS(=O)(=O)c2c(Cl)c(F)nc(Oc3ccccc3F)c21	95*	-30	88*	19
COc1ccc(NC(=O)CC(=O)c2ccc([N+](=O)[O-])cc2)cc1S(=O)(=O)Nc1ccc(Br)cc1	72*	60*	34*	42*
CC(=O)N1C(C)(C)CC(=O)CC1(C)C	23	19	17	8
Cc1nnc(-c2coc(S(=O)(=O)N3CCN(c4ccccc4C)CC3)c2)o1	9	-3	4	2
O=C1Nc2c(Cl)cc(Cl)cc2C1(O)c1sc(NC2CCCCC2)nc1-c1ccccc1 (stereo not given)	87*	8	66*	8
Cc1cc(N(C)C)n2nc(-c3ccc(Cl)cc3)c(C)c2n1	6	-12	1	-4
Cn1c(-c2c(-c3ccccc3)n[nH]c2-c2ccccc2Cl)nc2ccccc21	0	7	-6	38*
COc1c(C)c(C(O)C(C)O)c2[nH]c3ccc(CC=C(C)C)cc3c2c1O (stereo not given)	63*	48*	99*	48*
COc1nn(C)cc1C(=O)N1CCC(C(=O)Nc2ccc(Br)cc2F)CC1	-5	-3	0	45*
